Laboratory results reported in ChEMBL document CHEMBL3988442, “University of Dundee, Small-Polar-MMV Screening Library” (2021).
Out of some 69,000 compounds screened, about 1,000 (1.4%) showed an effect of 50% or more. The entries come from a sample that favours strong results as a whole.

Test system: Leishmania donovani
Assay: Leishmania intramacrophage assay
Format: functional, organism-based
Parameters: scale not given: in the data most compounds retested in dose-response had high values

## CCn1nc(C)c2ncnc(NCCn3cccn3)c21
30.3 µM, […]
  Percent Effect: -8.829%

## N#Cc1ccc(N2CCC3(CC2)COCCN3Cc2cccnc2)cc1.O=C(O)C(F)(F)F
30.3 µM, […]
  Percent Effect: -0.3912%

## CNc1ncc2c(n1)CN(C1CC(C)(C)NC(C)(C)C1)C2=O
30.3 µM, […]
  Percent Effect: 57.04%

## CC1(C)CC(N2Cc3nc(N)ncc3C2=O)CC(C)(C)N1
30 µM, 30.03 µM
  Percent Effect: 0.1811%

## CNc1ncc2c(n1)CN(C1CCCC1)C2=O
30.3 µM, […]
  Percent Effect: -21.11%

## CCc1nsc(NC2CC(=O)N(C3CC3)C2)n1 (stereo unspecified)
30.3 µM, […]
  Percent Effect: 25.34%

## Cc1ccc(-c2[nH]c3ccccc3c2C(=O)O)c(C)c1
30.3 µM, […]
  Percent Effect: 12.49%

## COCCN1CCC(CNC(=O)Nc2ccc(F)c(Cl)c2)C1 (stereo unspecified)
30.3 µM, […]
  Percent Effect: 9.001%

## COCCN1CCC(CNC(=O)Nc2ccc(-c3ccccc3)cc2)C1 (stereo unspecified)
30.3 µM, […]
  Percent Effect: 93.25%

## COCCN1CCC(CNC(=O)Nc2ccc(SC(F)(F)F)cc2)C1 (stereo unspecified)
30.3 µM, […]
  Percent Effect: 43.78%

## Cc1cccc(CN2CCC3(CC(C(=O)NCC(C)C)=NO3)C2)c1 (stereo unspecified)
30.3 µM, […]
  Percent Effect: 14.53%

## CN(Cc1ccc([S+](C)[O-])cc1)c1ccc(Br)cn1 (stereo unspecified)
30.3 µM, […]
  Percent Effect: 20.24%

## CN(Cc1ccc([S+](C)[O-])cc1)c1ccc(C(F)(F)F)cn1 (stereo unspecified)
30.3 µM, […]
  Percent Effect: 54.49%

## CN(Cc1ccccc1)c1ccc(C(F)(F)F)cn1
30.3 µM, […]
  Percent Effect: 14.63%

## Cn1ccnc1CN1CCCN(C(=O)CC(C2CC2)C2CC2)CC1
30 µM
  Percent Effect: 10.73%

## Cn1nc(C(=O)NCc2ccccn2)c2c1CCS(=O)(=O)C2
30 µM, 30.03 µM
  Percent Effect: -1.622%

## Cc1ncc(CNC(=O)c2nn(C)c3c2CS(=O)(=O)CC3)s1
30 µM, 30.03 µM
  Percent Effect: 17.47%

## Cn1nc(C(=O)NCc2cccs2)c2c1CCS(=O)(=O)C2
30.3 µM, […]
  Percent Effect: 62.35%

## CN1C(=O)CCCC12CCCN(Cc1cccs1)C2.O=C(O)C(F)(F)F (stereo unspecified)
30.3 µM, […]
  Percent Effect: 13.27%

## OC(COCc1ccccc1F)CN1CCC(Cn2cccn2)CC1 (stereo unspecified)
30.3 µM, […]
  Percent Effect: 8.392%

## Cc1ccc(CN2C[C@@H]3CN(C(=O)c4cccn4C)C[C@@H]3C2)cc1.O=C(O)C(F)(F)F
30.3 µM, […]
  Percent Effect: -2.2%

## Cc1noc(CNc2c(N3CCCC3)cccc2N2CCCC2)n1
30.3 µM, […]
  Percent Effect: 45.54%

## COc1ccccc1N1CCC(NCc2c(C)noc2C)C1 (stereo unspecified)
30.3 µM, […]
  Percent Effect: 7.918%

## Cc1noc(C)c1CNc1c(N2CCCC2)cccc1N1CCCC1
30.3 µM, […]
  Percent Effect: 97.2%

## Cc1cc(CN2CCC(N(C)Cc3noc(C4CC4)n3)C2)on1 (stereo unspecified)
30 µM
  Percent Effect: 11.66%

## O=C(c1ccncc1)N1CCCn2c(CN3CCCCC3)nnc2C1
30 µM, 30.03 µM
  Percent Effect: -1.304%

## CN1CC(c2cc(O)nc(NCc3ccccc3Cl)n2)CC1=O (stereo unspecified)
30.3 µM, […]
  Percent Effect: 7.659%

## Cc1nc(C2(O)CCCNCC2)sc1CCOc1ccccc1Cl.Cl (stereo unspecified)
30.3 µM, […]
  Percent Effect: 22.61%

## CCN1CCCC(O)(c2nc(C)c(CCOc3ccccc3F)s2)CC1 (stereo unspecified)
30.3 µM, […]
  Percent Effect: 7.204%

## CCN1CCCC(O)(c2nc(C)c(CCOc3ccccc3Cl)s2)CC1 (stereo unspecified)
30.3 µM, […]
  Percent Effect: 29.58%

## Cc1nc(C2(O)CCCNCC2)sc1CCOc1ccccc1F.Cl (stereo unspecified)
30.3 µM, […]
  Percent Effect: 57.78%

## Cc1ncc(C(=O)NCCOc2ccccc2F)c(C)n1
30.3 µM, […]
  Percent Effect: 48.08%

## CC/N=c1/c(NC(=O)C2CC2)c(O)oc2ccccc12
30.3 µM, […]
  Percent Effect: -64.73%

## CNC(=O)C(C)(C)CNC(=O)Nc1ccc(C)cn1
30.3 µM, […]
  Percent Effect: -4.041%

## CN1CCC(N2CCC(C(=O)N(C)C)CC2)CC1.O=C(O)C(F)(F)F.O=C(O)C(F)(F)F
30.3 µM, […]
  Percent Effect: 15.52%

## Cc1cc(C(=O)NCc2ccnc(N3CCN(C)CC3)c2)no1
30 µM
  Percent Effect: 35.55%

## COc1ncc(-c2nccn2C(C)CCn2cccn2)cn1 (stereo unspecified)
30.3 µM, […]
  Percent Effect: 51.46%

## COCCCn1ccnc1-c1cnc(OC)nc1
30 µM, 30.03 µM
  Percent Effect: 27.45%

## COc1cc(-c2nccn2C(C)CCn2cccn2)cc2c1OCO2 (stereo unspecified)
30.3 µM, […]
  Percent Effect: 30.8%

## CCOCCNC(=O)c1cccnc1Sc1cc(OC)ccc1OC
30.3 µM, […]
  Percent Effect: 14.43%

## CC(NC1CCN(CCS(C)(=O)=O)CC1)c1ccc(Cl)cc1 (stereo unspecified)
30 µM, 30.03 µM
  Percent Effect: 14.89%

## CC(NCC1CCN(CCO)CC1)c1ccc(F)c(Cl)c1 (stereo unspecified)
30.3 µM, […]
  Percent Effect: 55.27%

## CC(NCC1CCN(CCO)CC1)c1ccc(Cl)cc1 (stereo unspecified)
30.3 µM, […]
  Percent Effect: 77.33%

## COc1ccc(CNCC2CCN(CCO)CC2)cc1F
30.3 µM, […]
  Percent Effect: 13.13%

## CC(NCC1CCN(CCO)CC1)c1ccc(C(F)(F)F)cc1 (stereo unspecified)
30.3 µM, […]
  Percent Effect: 77.37%

## COC1CCN(CCNC(=O)NC(C)c2cccc(Cl)c2)CC1 (stereo unspecified)
30.3 µM, […]
  Percent Effect: 6.711%

## OCCN1CCN(CC(O)c2ccc(C(F)(F)F)cc2)CC1 (stereo unspecified)
30.3 µM, […]
  Percent Effect: 28.06%

## CC(NCC1CCN(CCO)CC1)c1cccnc1 (stereo unspecified)
30.3 µM, […]
  Percent Effect: 10.64%

## CC(NCC1CCN(CCO)CC1)c1cccc(Cl)c1 (stereo unspecified)
30.3 µM, […]
  Percent Effect: 73.65%

## CN(CC1CCN(CCO)CC1)CC(O)c1ccc(F)c(F)c1 (stereo unspecified)
30.3 µM, […]
  Percent Effect: 32.26%

## CC(NCC1CCN(CCO)CC1)c1ccc(OC(F)(F)F)cc1 (stereo unspecified)
30.3 µM, […]
  Percent Effect: 36.61%

## Cc1ccc(CNC(=O)CNCC2CCN(CCO)CC2)s1
30.3 µM, […]
  Percent Effect: 12.94%

## O=C(O)C(F)(F)F.O=S(=O)(C1CC1)N1CCOCC2(CCN(c3ccccn3)C2)C1 (stereo unspecified)
30 µM, 30.03 µM
  Percent Effect: -13.08%

## CC(C)N(C)Cc1nnn2c1CN(Cc1cccnc1)CCC2.O=C(O)C(F)(F)F.O=C(O)C(F)(F)F.O=C(O)C(F)(F)F
30.3 µM, […]
  Percent Effect: -19.03%

## FC(F)(F)c1cc(C2CCNCC2)nc(-c2ccsc2)n1
30.3 µM, […]
  Percent Effect: 3.687%

## CN(Cc1ccccc1)S(=O)(=O)N1C[C@H](C2CC2)[C@@H](N)C1
30.3 µM, […]
  Percent Effect: 11.31%
